Here are results for 65 compounds from PubChem BioAssay AID1850 (Southern Research Specialized Biocontainment Screening …, 2009).

Out of some 310,000 compounds screened, about 1,000 (0.32%) were called active. How the calls were made is not given here. The list is a sample of the results. Potency and affinity values are given separately.

Broadly, the inhibition is the drop in the measured response relative to a control, in per cent.

A short description of this test: Inhibition of PhoP regulon, Salmonella typhi GFP reporter cells, confirmation, 4 h (AID 1850).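 Further: 0% = induced wells with vehicle and 100% = uninduced wells.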 Particulars: Salmonella Typhi PhoP-promoter GFP reporter, fluorescence, at 50 µM, hits give high values.
Turning to `O=C(OCC(=O)N1CCOCC1)c1ccccc1O`, the inhibition is 5.57% (inactive).

As to `CC1CC(C)CN(C(=O)COC(=O)c2ccc[nH]c2=O)C1` (stereo not given), the inhibition was -8.36% (inactive).

For the compound `CCCC(=O)N1CCN(c2nc3ccccc3s2)CC1`, the inhibition was -3.88% (inactive).

`Cc1ccc2c(Cl)cc(Cl)c(OCC(=O)N(C(C)C)C(C)C)c2n1`: the inhibition was -1.43% (inactive).

For the compound `Cc1ccc2c(Cl)cc(Cl)c(OCC(=O)NC(C)(C)C)c2n1`, the inhibition was -16.9% (inactive).

Consider `COc1cccc(C(=O)NC2CCCc3ccccc32)c1OC` (stereo not given), for which the inhibition was -9.26% (inactive).

In the case of `CS(=O)(=O)N(CCc1ccccc1)CC(=O)N1CCN(c2ccccc2)CC1`, the inhibition was -4.94% (inactive).

On to `COc1ccc(CCNC(=O)COC(=O)C23CC4CC(CC(C4)C2)C3)cc1`, for which the inhibition is -12.8% (inactive).

Regarding `CCc1ccccc1NC(=S)N1CCCCCC1`, the inhibition is -5.25% (inactive).

As for `O=C(Cn1cncn1)N/N=C/c1ccccc1Cl`, the inhibition is -13.1% (inactive).

As for `Cc1cc([N+](=O)[O-])nn1CC(=O)N/N=C/c1ccc(O)cc1O`, the inhibition was 18.8% (inactive).

In the case of `O=C(Cn1cncn1)N/N=C/c1cccc2ccccc12`, the inhibition is -7.61% (inactive).

Regarding `Cc1cc([N+](=O)[O-])nn1CC(=O)N/N=C/c1ccccc1Br`, the inhibition was 13.2% (inactive).

Take `O=C(NCC1CCCO1)c1cccc(Oc2ccccc2)c1` (stereo not given): the inhibition was -8.15% (inactive).

With `Oc1c(Br)cc(Br)cc1C=Nc1cccnc1`, the inhibition is 7.09% (inactive).

For `O=C(O)c1ccccc1N/N=C/c1cc(Br)cc(Br)c1O`, the inhibition was 5.52% (inactive).

As for `Brc1cccc(C=Nc2cccc3ncccc23)c1`, the inhibition was -0.83% (inactive).

As to `O=C(O)c1cccc(N/N=C/c2cc(Br)cc(Br)c2O)c1`, the inhibition is -6.95% (inactive).

For `Cc1cccc(N=Cc2cc(Br)cc(Cl)c2O)c1`, the inhibition is 10.7% (inactive).

`CN(C)c1ccc(C(=O)N/N=C/c2cc(Br)cc(Br)c2O)cc1`: the inhibition was -1.06% (inactive).

Consider `Cc1onc(-c2ccccc2Cl)c1C(=O)Nc1ccccc1C(N)=O`, for which the inhibition is 7.75% (inactive).

Regarding `O=C(Nc1nnc(-c2ccc(F)cc2)s1)c1ccco1`, the inhibition is 2.98% (inactive).

`O=C(O)/C(=C\c1cccs1)c1ccc(F)cc1`: the inhibition is -11.8% (inactive).

As to `CNC(=O)C1C2C=CC3(O2)C1C(=O)N(CCOC)C3C(=O)NCc1ccc(OC)cc1` (stereo not given), the inhibition was 16.8% (inactive).

For the compound `CC1CCCCC1NC(=O)CN(C)S(=O)(=O)c1cccc2cccnc12` (stereo not given), the inhibition was 10.4% (inactive).

As for `CC(=O)c1c(C(C)=O)c(C)n(-c2ccc(N)c(C)c2)c1C`, the inhibition is -3.65% (inactive).

Turning to `Cc1ccc(C)c(/C=C/C(=O)c2ccccc(=O)c2O)c1`, the inhibition was -3.4% (inactive).

Consider `Cc1ccc(/C=C/C(=O)c2ccccc(=O)c2O)c(C)c1`, for which the inhibition is -6.97% (inactive).

Consider `CCC(C)NC(=O)CSc1nc2ccc(N3CCOCC3)cc2c(=O)n1CCc1ccccc1` (stereo not given), for which the inhibition was -0.99% (inactive).

On to `Cc1cc(C(=O)N/N=C/c2c(C)n(C)c3ccccc23)n[nH]1`, for which the inhibition was -9.94% (inactive).

Turning to `O=C(O)[C@@H]1CC(O)CN1C(=O)CCc1c[nH]c2ccccc12` (stereo not given in full), the inhibition was 6.6% (inactive).

As to `COc1cc2c(cc1Cl)/C(=C\CCN(C)C)c1ccccc1S2`, the inhibition was 2.09% (inactive).

Consider `CN(C)CC/C=C1/c2cc(F)ccc2CSc2ccc(F)cc21`, for which the inhibition was -7.52% (inactive).

Take `CN(C)CC/C=C1/c2ccccc2Sc2ccc(Cl)cc21`: the inhibition is 21% (inactive).

For `CN(C)CC/C=C1\c2cc(Cl)ccc2Sc2cc(F)c(F)cc21`, the inhibition was 10.9% (inactive).

Consider `CN(C)CC/C=C1/c2ccccc2Sc2c(O)cc(Cl)cc21`, for which the inhibition was 14.1% (inactive).

Turning to `COc1cc(Cl)cc2c1Sc1ccccc1/C2=C/CCN(C)C`, the inhibition was -4.02% (inactive).

`CN(C)CC/C=C1\c2cc(F)ccc2CSc2ccccc21`: the inhibition was 1.61% (inactive).

For the compound `CN(C)CC/C=C1/c2ccc(F)cc2Sc2ccc(Cl)cc21`, the inhibition was -10.8% (inactive).

Regarding `Cc1cccc(OCCCC(=O)Nc2ccc(S(N)(=O)=O)cc2)c1`, the inhibition was -6.31% (inactive).

As for `CCCCCCSc1ccc(-c2nc3ccccn3c2NCCCC)cc1`, the inhibition is -1.64% (inactive).

In the case of `CC(C)CC(=O)c1c[nH]c(C(=O)NCCCN2CCOCC2)c1`, the inhibition is 0.393% (inactive).

As to `CCc1nnc(NC(=O)C=C(C)C)s1`, the inhibition was -12.1% (inactive).

Take `O=C(CSc1nccn1-c1ccccc1)NCc1ccc(F)cc1`: the inhibition was 5.7% (inactive).

As to `Cc1cc(C)cc(NC(=O)N2CCC(NC(=O)c3ccco3)CC2)c1`, the inhibition is -4.45% (inactive).

As to `COc1cc(C2(O)CCCCC2C)cc(OC)c1OC` (stereo not given), the inhibition was 0.64% (inactive).

As to `CC(C)C(C(=O)NCc1ccco1)N(Cc1ccco1)C(=O)CNS(=O)(=O)c1ccc(F)cc1` (stereo not given), the inhibition was -1.96% (inactive).

As for `COc1ccc(Cl)cc1NC(=S)NCc1cccs1`, the inhibition was -1.43% (inactive).

On to `Cc1ccc(NC(=O)c2cc(NC(=O)C3CC=CCC3C(=O)O)ccc2N2CCOCC2)cc1` (stereo not given), for which the inhibition is -15.3% (inactive).

As for `C/C(=N\NC(=O)c1ccc(F)cc1)c1ccc(NC(=O)Cc2ccccc2)cc1`, the inhibition is -10.7% (inactive).

Regarding `Oc1ccc(Cl)cc1Nc1nc(NCC2CCCO2)c2ccccc2n1` (stereo not given), the inhibition was 3.79% (inactive).

Take `c1ccc2c(NCC3CCCO3)nc(N3CCOCC3)nc2c1` (stereo not given): the inhibition was 0.7% (inactive).

Turning to `COc1cccc(-c2nc(NCC3CCCO3)c3ccccc3n2)c1O` (stereo not given), the inhibition was 0.02% (inactive).

In the case of `COc1ccc(-c2cc(C(=O)NCC3CCCO3)c3ccccc3n2)c(OC)c1` (stereo not given), the inhibition was -4% (inactive).

Regarding `Oc1ccccc1Nc1nc(NCC2CCCO2)c2ccccc2n1` (stereo not given), the inhibition was 19.4% (inactive).

With `COc1ccc(S(=O)(=O)Nc2nc3ccccc3nc2NCC2CCCO2)cc1` (stereo not given), the inhibition was -1.23% (inactive).

As for `COc1ccccc1Nc1nc(NCC2CCCO2)c2ccccc2n1` (stereo not given), the inhibition was 29.6% (inactive).

`Oc1ccccc1-c1nc(NCC2CCCO2)c2ccccc2n1` (stereo not given): the inhibition was -0.56% (inactive).

Regarding `O=C1CN=C(c2ccc[nH]2)c2cc(Cl)ccc2N1`, the inhibition is -4.67% (inactive).

For the compound `COC(=O)C1SCC2C(=O)N(Cc3cccc(C)c3)CC(=O)N21` (stereo not given), the inhibition is 0.26% (inactive).

On to `CN1C(=S)SC(C)(C)C1(C)NO` (stereo not given), for which the inhibition was -6.1% (inactive).

`O=C(CSc1nccn1Cc1ccccc1)Nc1ccccc1`: the inhibition was -2.04% (inactive).

Consider `CN(C)N1C(N)=C(C#N)C(c2ccc3c(c2)OCO3)C2=C1CC(C)(C)CC2=O` (stereo not given), for which the inhibition is -10.5% (inactive).

Regarding `c1ccc(-c2nc(NCC3CCCO3)c3ccccc3n2)nc1` (stereo not given), the inhibition was 2.1% (inactive).

In the case of `CC(C)Oc1ccc(-c2nc(NCC3CCCO3)c3ccccc3n2)cc1` (stereo not given), the inhibition was -13.6% (inactive).
